# 14-3-3 Bad inh – inhibitors of 14-3-3 zeta/Bad binding, primary screen, biochemical, TR-FRET, bovine 14-3-3 zeta; 14-3-3 protein zeta/delta (Bos taurus), P63103; TR-FRET 14-3-3zeta/Dy647-pBad peptide displacement, 1 h; inhibition, % at 21.7 µM; 220,000 tested, 0.71% active; AID 781, 2007;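 active = inhibition above about 70%, limit read from the data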;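 note: 0% = full 14-3-3 plus peptide FRET controls and 100% = background without 14-3-3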
# Mcl1 Bid PPI – Mcl-1/Bid binding inhibitors, primary screen, biochemical, TR-FRET, 1536-well | TR-FRET Mcl-1/Bid-Dy647 peptide binding | inhibition, % at 21.7 µM | 220,000 tested, 0.97% active | AID 1021, 2008;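 active = compounds that cut the binding signal by more than half at the single screening dose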;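 note: His-tagged Mcl-1 with europium anti-His antibody binding Bid BH3 peptide; 0% = Mcl-1 plus peptide wells and 100% = peptide-only wells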
# Mcl-1 Bim block – inhibitors of Bim peptide binding to Mcl-1, primary screen, biochemical, bead-based flow cytometry, multiplex. AID 1009, 2008. inhibition, % at 10 µM. Bim peptide-Mcl-1 binding. 190,000 tested, 0.1% active; in the data active = inhibition above about 40%;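 note: 0% = no compound tracer wells and 100% = peptide blocker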
# Mcl1 Noxa PPI – Mcl-1/Noxa binding inhibitors, primary screen, biochemical, TR-FRET, 1536-well; Induced myeloid leukemia cell differentiation protein Mcl-1 (Homo sapiens), Q07820; TR-FRET Mcl-1/Noxa peptide binding, 2 h; inhibition, % at 21.7 µM; 220,000 tested, 1.5% active; AID 1022, 2008;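 active = compounds that cut the protein-peptide binding signal by more than 50% relative to plate controls in a single-dose test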;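 note: His-tagged Mcl-1 with rhodamine Noxa BH3 peptide and terbium anti-His antibody; 0% = Mcl-1 plus Noxa peptide wells and 100% = peptide-only wells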
# Hck Nef HTS – inhibitors of Nef-activated human Hck kinase, primary screen, biochemical, Z-Lyte FRET, 384-well, Hck-YEEI; Recombinant Hck-YEEI plus Nef, Z-Lyte FRET kinase assay; inhibition, % at 20 µM; 220,000 tested, 0.68% active; AID 463187, 2010;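 active = Hck-Nef kinase inhibition above about 50%, limit read from the data; inactive = inhibition below that limit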;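 note: 0% = DMSO with Hck plus Nef and 100% = Hck alone without Nef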
# Target sequence (P08631 whole entry, looked up): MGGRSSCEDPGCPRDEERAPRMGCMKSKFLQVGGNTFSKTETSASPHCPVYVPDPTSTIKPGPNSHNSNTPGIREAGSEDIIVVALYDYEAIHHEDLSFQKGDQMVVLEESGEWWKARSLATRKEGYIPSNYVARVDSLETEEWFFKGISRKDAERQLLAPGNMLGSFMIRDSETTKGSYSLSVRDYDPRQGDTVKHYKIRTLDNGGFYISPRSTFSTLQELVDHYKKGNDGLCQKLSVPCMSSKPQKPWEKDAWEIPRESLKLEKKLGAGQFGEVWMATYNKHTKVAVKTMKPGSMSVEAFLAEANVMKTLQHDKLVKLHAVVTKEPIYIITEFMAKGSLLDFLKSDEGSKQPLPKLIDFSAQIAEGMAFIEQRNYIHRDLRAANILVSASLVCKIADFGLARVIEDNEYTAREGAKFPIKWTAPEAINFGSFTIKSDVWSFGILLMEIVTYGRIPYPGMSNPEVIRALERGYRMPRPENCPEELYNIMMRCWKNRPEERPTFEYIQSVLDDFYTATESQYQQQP
# eIF4E 4G PPI – eIF4E–eIF4G protein interaction inhibitors, primary screen, biochemical, uHTS, TR-FRET, eIF4GI fragment | AID 782, 2007 | 220,000 tested, 0.37% active | TR-FRET eIF4E-eIF4GI(517-606) binding, 2 h | inhibition, % at 21.7 µM | Eukaryotic translation initiation factor 4E (Mus musculus) + Eukaryotic translation …;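 active = inhibition above about 30%, limit read from the data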;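 note: 0% = full FRET control wells and 100% = background wells lacking eIF4GI fragment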
# Active calls of the source: *; / = no result given; [ ] = dose if it differs, or a comment. This is a sample that favours compounds with a hit; in the whole collection about 3.5% have one here.
SMILES,14-3-3 Bad inh,Mcl1 Bid PPI,Mcl-1 Bim block,Mcl1 Noxa PPI,Hck Nef HTS,eIF4E 4G PPI
O=C(Nc1ccc(NC(=O)C2CC2)nc1)c1cccc(F)c1,0,9,-2,8,3,-1
Cc1cc(C)c(C)c(S(=O)(=O)NC(C(=O)O)C(C)C)c1C (stereo not drawn),-8,-3,2,7,23,-2
CCN(CC)CCCNC(=S)N(Cc1cccs1)Cc1cc2cc3c(cc2[nH]c1=O)OCCO3,8,-30,39,59*,26,1
COc1ccc(/C=N/N2C(=N)SCC2=O)cc1,2,-12,/,10,17,-5
CC(C)Oc1ccc(N2CC(C(=O)NC3=NCCS3)CC2=O)cc1 (stereo not drawn),-3,-21,25,-8,10,-2
CCN(CCCNC(=O)c1ccc(N2CCCC2=O)cc1)c1cccc(C)c1,80*,-38,0,2,0,4
COCCN(C(=O)C1CCC1)c1nnc(-c2cccnc2)s1,0,-12,0,13,1,3
COc1ccc(C[C@@H]2CN3C(=NC[C@@H]3C)N2CCNC(=O)c2ccc(C)c(Br)c2)cc1,-7,-6,-1,-18,-4,-1
Cc1ccc(Cl)c2c1=NC(=O)C=2c1[nH]c(=S)[nH]c1O,-16,-100,1,53*,28,2
COc1cc(/C=C2/SC(=O)NC2=O)ccc1Oc1ccc([N+](=O)[O-])cc1[N+](=O)[O-],33,-107,/,90*,52*,14
COc1ccc2nc(Nc3nc(CSc4nc5ccccc5[nH]4)cc(=O)[nH]3)nc(C)c2c1,2,56*,-4,-112,11,-5
COc1cc(C(c2nnnn2C2CCCC2)N2CCc3ccccc3C2)ccc1O (stereo not drawn),61,9,0,77*,1,9
COCCNC(=O)C1CC(c2cccc(F)c2)=NO1 (stereo not drawn),0,-29,/,-14,31,60*
O=C(CCCN1C(=O)/C(=C\c2cccs2)SC1=S)NNC(=O)c1cccnc1,-12,-14,2,43,19,1
CCN1CCN(C(c2cccs2)C(C)NC(=O)c2cccc(OC)c2OC)CC1 (stereo not drawn),-8,-43,-5,52*,1,-2
O=C(CSc1nnc(-c2ccncc2)o1)NC1C2CC3CC(C2)CC1C3 (stereo not drawn),-7,-6,1,-3,2,8
CC(=O)C1=C(c2ccccc2)NC(=O)NC1c1ccc(O)c(O)c1 (stereo not drawn),-7,-81,1,17,21,3
COc1ccc(NC(=S)NNc2ccc(S(=O)(=O)Nc3ccccc3C(=O)O)cc2[N+](=O)[O-])cc1,14,73*,/,88*,-5,9
COc1ccc(S(=O)(=O)Nc2ccccc2Cl)cc1NC(C)=O,91*,-8,0,11,16,0
COc1ccc(Cc2nc3ccccc3n2CC(=O)N/N=C/c2ccc(C)cc2O)cc1OC,83*,4,-87,-97,-3,7
COc1ccc(NC2CCN(C3CC(=O)N(c4ccc(F)c(Cl)c4)C3=O)CC2)cc1 (stereo not drawn),2,-38,-3,56*,-2,9
O=C(COC(=O)CCc1ccc(S(=O)(=O)N2CCOCC2)cc1)NCc1ccc(Cl)cc1,1,-7,0,8,-18,-3
COc1cc(N=c2ssnc2Cl)c(OC)cc1Cl,52,-32,4,11,-1,73*[fluorescence artefact?]
Cn1c(O)c(C=NCC2CCNCC2)c(=O)n(C)c1=O,-10,-15,-4,5,8,5
COc1ccc(C(CC(=O)N2CCCCC2)c2c(OC)cc(OC)c3c(-c4ccccc4)cc(=O)oc23)cc1 (stereo not drawn),21,-102,/,63*,36,26
SMILES,14-3-3 Bad inh,Mcl1 Bid PPI,Mcl-1 Bim block,Mcl1 Noxa PPI,Hck Nef HTS,eIF4E 4G PPI
Cc1c(C)c2cc(Cl)c(O)c(CN(C)C)c2oc1=O,-2,-27,0,10,87*,2
CC1c2nc3ccccc3n2C(CC(=O)NC2CC2)C(=O)N1Cc1ccccc1 (stereo not drawn),-9,3,-7,-10,20,-1
CCOC(=O)c1ccc(NS(=O)(=O)N2CCCCCC2)cc1,-2,78*,0,14,0,1
COc1ccc(/C=C/C(=O)c2ccc(NC3=NCCCS3)cc2)cc1OC,-16,-19,5,51*,17,-2
Cc1ccc(C(=O)NNC(=O)CCC(=O)Nc2cc(C)on2)cc1,-2,86*,-4,4,1,5
COc1cccc(N(CC(=O)O)S(=O)(=O)c2ccccc2)c1,6,18,-1,9,0,3
CC(=O)/C(C#N)=C1\NC(=O)C(Cc2ccc(C)c(C)c2)S1 (stereo not drawn),2,4,-1,5,-2,2
CCC(=O)N1CCCc2cc(S(=O)(=O)N3CCN(c4ccccc4F)CC3)ccc21,-10,6,1,65*,5,2
CCC(C)(C(=O)Nc1ccccc1C)N(C(=O)CNC(C)=O)c1ccccc1C (stereo not drawn),-9,-12,-3,2,0,20
Cc1ccc(NC(=O)CSc2nc3ccccc3c(=O)n2CCCN2CCCCC2)cc1Cl,-4,-2,41*,-12,18,2
Cc1nc(SCC(=O)Nc2cc(C(N)=O)cc(C(N)=O)c2)c2c(C)c(C)sc2n1,2,-36,/,10,3,-12
C/C(=N\NS(=O)(=O)c1ccccc1)c1ccc2c(c1)OCO2,-5,-37,0,11,21,1
COCc1cc(=O)n2[nH]c(-c3ccsc3-n3c(C)ccc3C)cc2n1,5,-25,-3,69*,3,0
CC(=O)c1c(C(C)=O)c(C)n(-c2nc(-c3ccc(C)c(C)c3)c(C)s2)c1C,2,12,-1,4,-1,-2
COC(=O)c1cc(C(=O)c2cc(F)ccc2O)cn2c(=O)c3c(C)c(C)sc3nc12,0,-7,/,9,-20,3
CCOC(=O)C1CCCN(C(=O)Nc2c(-c3ccccc3)noc2C)C1 (stereo not drawn),-1,-2,/,9,3,-6
NNC(=O)CCC(=O)Nc1ccccc1,-10,-39,-2,-8,-4,-1
O=[N+]([O-])c1cccc(-c2nc3ccccc3s/c2=N/O)c1,-4,8,/,3,-4,10
Nc1c(C(=O)NCc2ccco2)sc2nc3c(cc12)C(=O)CCC3,10,-45,11,88*,8,32*[fluorescence artefact?]
COc1ccc(/C=C2\SC(=S)N(c3cccnc3)C2=O)cc1,1,-3,/,1,17,-6
CC1(C)C(c2cccs2)=[N+]([O-])C2(CCCCC/C2=N\O)N1O (stereo not drawn),-1,57*,-1,-8,9,0

# Screening results deposited in PubChem BioAssay by several laboratories.
